From PubChem BioAssay AID1159580 (chemical genetic matrix, 2015)
Several values for one entry are separate records, joined by “and”; a condition that tells them apart may be missing. Equal values may be shown once. Out of some 5,500 compounds screened, about 2,000 (36%) were called active. Inconclusive results (about 18%) are left out. The list shows a part of the results. Unmarked numbers belong to inactive results. Rule as the data show it: active = normalized growth mostly below about 0.91 (no sharp cut-off); inconclusive = no clear call, values can overlap the other calls; inactive = mostly above about 0.92.

Assay: chemical genetic growth profiling, strain panel (AID 1159580);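 also: tested at 20 µM; growth read once vehicle control cultures reached saturation at 30 °C; 1 = growth at the plate median or of vehicle wells; lower values mean less growth of the strain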
Details: S. cerevisiae deletion strains, growth OD

Which normalized growth (locus YAL013W, strain DEP1, hits give low values) does the source give for `CCc1nc(N)nc(N)c1-c1ccc(Cl)cc1` here?
Its normalized growth is 1.02.

What about the normalized growth (locus YAL021C, strain ccr4, hits give low values) of the same molecule?
Its normalized growth is 0.951.

What about the normalized growth (locus YAL026C, strain drs2, hits give low values) of the same molecule?
The normalized growth was 0.967.

And the normalized growth (locus YAL030W, strain snc1, hits give low values)?
Its normalized growth is 0.977.

What about the normalized growth (locus YBL061C, strain skt5, hits give low values) of the same molecule?
The normalized growth was 0.97.

And the normalized growth (locus YBR009C, strain hhf1, hits give low values)?
The normalized growth was 0.997.

What about the normalized growth (locus YBR021W, strain FUR4, hits give low values) of the same molecule?
The normalized growth was 1.02.

And the normalized growth (locus YBR023C, strain chs3, hits give low values)?
The normalized growth was 0.999.

What about the normalized growth (locus YBR171W, strain sec66, hits give low values) of the same molecule?
Its normalized growth is 0.969.

And the normalized growth (locus YBR229C, strain ROT2, hits give low values)?
The normalized growth was 1.01.

What about the normalized growth (locus YBR231C, strain swc5, hits give low values) of the same molecule?
Its normalized growth is 0.971.

And the normalized growth (locus YBR279W, strain paf1, hits give low values)?
The normalized growth was 0.994.

What about the normalized growth (locus YCL011C, strain gbp2, hits give low values) of the same molecule?
The normalized growth was 0.978.

And the normalized growth (locus YCL016C, strain dcc1, hits give low values)?
The normalized growth was 0.997.

What about the normalized growth (locus YCL029C, strain bik1, hits give low values) of the same molecule?
Its normalized growth is 0.988.

What about the normalized growth (locus YCL061C, strain MRC1, hits give low values) of the same molecule?
Its normalized growth is 0.958.

What about the normalized growth (locus YCL069W, strain vba3, hits give low values) of the same molecule?
Its normalized growth is 0.986.

And the normalized growth (locus YCR088W, strain abp1, hits give low values)?
Its normalized growth is 0.977.

What about the normalized growth (locus YDL005C, strain med2, hits give low values) of the same molecule?
The normalized growth was 0.972.

And the normalized growth (locus YDL035C, strain GPR1, hits give low values)?
Its normalized growth is 0.995.

And the normalized growth (locus YDL040C, strain nat1, hits give low values)?
Its normalized growth is 0.973.

And the normalized growth (locus YDL074C, strain BRE1, hits give low values)?
The normalized growth was 0.987.

What about the normalized growth (locus YDL101C, strain DUN1, hits give low values) of the same molecule?
Its normalized growth is 1.

What about the normalized growth (locus YDL134C, strain PPH21, hits give low values) of the same molecule?
Its normalized growth is 1.01.

And the normalized growth (locus YDL185W, strain tfp1, hits give low values)?
The normalized growth was 1.

What about the normalized growth (locus YDL192W, strain arf1, hits give low values) of the same molecule?
Its normalized growth is 1.

What about the normalized growth (locus YDR001C, strain nth1, hits give low values) of the same molecule?
The normalized growth was 0.969.

And the normalized growth (locus YDR069C, strain doa4, hits give low values)?
Its normalized growth is 0.898 (active).

And the normalized growth (locus YDR101C, strain arx1, hits give low values)?
The normalized growth was 0.987.

And the normalized growth (locus YDR137W, strain rgp1, hits give low values)?
Its normalized growth is 1.02.

And the normalized growth (locus YDR150W, strain NUM1, hits give low values)?
The normalized growth was 1.01.

And the normalized growth (locus YDR159W, strain sac3, hits give low values)?
Its normalized growth is 0.955.

And the normalized growth (locus YDR162C, strain NBP2, hits give low values)?
The normalized growth was 1.01.

What about the normalized growth (locus YDR195W, strain ref2) of the same molecule?
Its normalized growth is 0.979.

What about the normalized growth (locus YDR297W, strain sur2, hits give low values) of the same molecule?
Its normalized growth is 0.987.

What about the normalized growth (locus YDR318W, strain mcm21, hits give low values) of the same molecule?
The normalized growth was 0.976.

What about the normalized growth (locus YDR334W, strain swr1, hits give low values) of the same molecule?
Its normalized growth is 0.936.

And the normalized growth (locus YDR335W, strain msn5, hits give low values)?
Its normalized growth is 0.973.

What about the normalized growth (locus YDR388W, hits give low values) of the same molecule?
The normalized growth was 0.974.

And the normalized growth (locus YDR392W, strain spt3, hits give low values)?
Its normalized growth is 1.02.

What about the normalized growth (locus YDR502C, strain sam2, hits give low values) of the same molecule?
The normalized growth was 0.996.

What about the normalized growth (locus YEL003W, strain gim4, hits give low values) of the same molecule?
The normalized growth was 0.97.

And the normalized growth (locus YEL037C, strain rad23, hits give low values)?
The normalized growth was 0.969.

And the normalized growth (locus YEL061C, strain CIN8 (second series), hits give low values)?
Its normalized growth is 0.966.

And the normalized growth (locus YEL061C, strain CIN8, hits give low values)?
Its normalized growth is 1.01.

And the normalized growth (locus YER015W, strain faa2, hits give low values)?
Its normalized growth is 0.985.

And the normalized growth (locus YER016W, strain bim1, hits give low values)?
Its normalized growth is 1.01.

And the normalized growth (locus YER110C, hits give low values)?
Its normalized growth is 0.999.

And the normalized growth (locus YER111C, strain swi4, hits give low values)?
The normalized growth was 0.983.

What about the normalized growth (locus YER155C, strain BEM2 (second series), hits give low values) of the same molecule?
Its normalized growth is 0.933.

What about the normalized growth (locus YER155C, strain BEM2, hits give low values) of the same molecule?
Its normalized growth is 1.01.

What about the normalized growth (locus YER167W, strain BCK2, hits give low values) of the same molecule?
Its normalized growth is 1.01.

And the normalized growth (locus YFR010W, strain ubp6, hits give low values)?
Its normalized growth is 0.931.

What about the normalized growth (locus YGL078C, strain dbp3, hits give low values) of the same molecule?
Its normalized growth is 1.

What about the normalized growth (locus YGL086W, strain mad1, hits give low values) of the same molecule?
Its normalized growth is 0.994.

What about the normalized growth (locus YGL167C, strain pmr1, hits give low values) of the same molecule?
Its normalized growth is 0.981.

What about the normalized growth (locus YGL173C, strain kem1, hits give low values) of the same molecule?
The normalized growth was 0.982.

And the normalized growth (locus YGL227W, strain vid30, hits give low values)?
The normalized growth was 0.959.

And the normalized growth (locus YGL240W, strain doc1, hits give low values)?
Its normalized growth is 0.97.

And the normalized growth (locus YGL248W, strain PDE1, hits give low values)?
The normalized growth was 1.01.

And the normalized growth (locus YGL253W, strain hxk2, hits give low values)?
Its normalized growth is 0.97.

What about the normalized growth (locus YGR078C, strain PAC10, hits give low values) of the same molecule?
The normalized growth was 1.

What about the normalized growth (locus YGR135W, strain pre9, hits give low values) of the same molecule?
Its normalized growth is 0.979.

What about the normalized growth (locus YGR229C, strain SMI1, hits give low values) of the same molecule?
Its normalized growth is 1.01.

What about the normalized growth (locus YGR252W, strain gcn5, hits give low values) of the same molecule?
Its normalized growth is 0.981.

And the normalized growth (locus YHR013C, strain ard1, hits give low values)?
Its normalized growth is 0.886.

And the normalized growth (locus YHR027C, strain rpn1, hits give low values)?
The normalized growth was 0.976.

And the normalized growth (locus YHR030C, strain SLT2, hits give low values)?
Its normalized growth is 1.01 and 1.05.

And the normalized growth (locus YHR079C, strain IRE1 (second series), hits give low values)?
The normalized growth was 0.987.

What about the normalized growth (locus YHR079C, strain IRE1, hits give low values) of the same molecule?
Its normalized growth is 1.07.

And the normalized growth (locus YHR094C, strain hxt1, hits give low values)?
The normalized growth was 1.

And the normalized growth (locus YHR129C, strain ARP1, hits give low values)?
The normalized growth was 1.01.

And the normalized growth (locus YHR142W, strain chs7, hits give low values)?
Its normalized growth is 0.95.

And the normalized growth (locus YHR200W, strain rpn10, hits give low values)?
The normalized growth was 1.

What about the normalized growth (locus YIL066C, strain RNR3, hits give low values) of the same molecule?
The normalized growth was 1.01.

And the normalized growth (locus YIL073C, strain SPO22, hits give low values)?
Its normalized growth is 1.31.

What about the normalized growth (locus YIL125W, strain kgd1, hits give low values) of the same molecule?
Its normalized growth is 1.01.

And the normalized growth (locus YIR030C, strain dcg1, hits give low values)?
Its normalized growth is 1.

And the normalized growth (locus YJL092W, strain hpr5, hits give low values)?
Its normalized growth is 0.956.

And the normalized growth (locus YJL095W, strain BCK1 (second series), hits give low values)?
The normalized growth was 0.979.

What about the normalized growth (locus YJL095W, strain BCK1, hits give low values) of the same molecule?
Its normalized growth is 0.982 and 1.04.

And the normalized growth (locus YJL115W, strain asf1, hits give low values)?
The normalized growth was 0.961.

What about the normalized growth (locus YJL129C, strain trk1, hits give low values) of the same molecule?
The normalized growth was 0.927.

What about the normalized growth (locus YJL134W, strain LCB3, hits give low values) of the same molecule?
The normalized growth was 1.01.

What about the normalized growth (locus YJL154C, strain vps35, hits give low values) of the same molecule?
The normalized growth was 0.954.

And the normalized growth (locus YJL164C, strain tpk1, hits give low values)?
The normalized growth was 1.

What about the normalized growth (locus YJL166W, strain qcr8, hits give low values) of the same molecule?
The normalized growth was 0.944.

What about the normalized growth (locus YJL168C, strain set2, hits give low values) of the same molecule?
Its normalized growth is 1.

What about the normalized growth (locus YJL187C, strain SWE1 (second series), hits give low values) of the same molecule?
The normalized growth was 0.982.

And the normalized growth (locus YJR043C, strain POL32, hits give low values)?
Its normalized growth is 0.992.

What about the normalized growth (locus YJR066W, strain TOR1, hits give low values) of the same molecule?
Its normalized growth is 0.994.
